The campaign covered roughly 190,000 compounds. About 930 (0.49%) were called active. This is one part of the list. Measured potencies and affinities stand elsewhere. Unmarked numbers belong to inactive results.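 Rule for the calls: active = z-score of insulin promoter reporter brightness in nuclei below -3 at 5 µM, with at least 500 cells counted; inconclusive = wells with under 500 cells, flagged as toxic or sparse; inactive = the rest.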
assay: decrease of insulin promoter-GFP reporter – imaging, high-content screening, mouse beta cells (AID 1628); conditions: MIN6 insulin promoter GFP reporter, at 5 µM, hits give low values

Row | Structure (SMILES) | z-score
1 | c1ccc2c(c1)[nH]c1c(N3CCC4(CC3)OCCO4)ncnc12 | -4.74 (active)
2 | N#C/C(=C/c1ccc(-c2ccccc2)o1)c1nc(-c2cccs2)cs1 | 14.7
3 | Cc1ccc2nc(NCCC(=O)O)nc(-c3ccccc3)c2c1 | 4.16
4 | O=C1Nc2ccc(NS(=O)(=O)c3cccs3)c3cccc1c23 | 1.61
5 | CC1=C(C(=O)Nc2ccc(F)cc2)C(c2ccncc2)C2=C(CCCC2=O)N1 (stereo unspecified) | 1.21
6 | CCCNC(=O)Cc1cc(=O)[nH]c(=O)[nH]1 | -3.04 (active)
7 | Cc1ccc(SCCC(=O)N/N=C/c2ccncc2)cc1 | 1.59
8 | Cn1c(=O)c(Nc2ccc(Cl)cc2)c2c3c(cccc31)C(=O)c1ccccc1-2 | 15.1
9 | CCOc1ccccc1C(=O)Nc1nnc(COC)s1 | 0.76
10 | COc1ccc(CN(CC2CCC(C(=O)O)CC2)C(=S)Nc2cccc(C)c2)cc1 (stereo unspecified) | 3.65
11 | O=C(Nc1ccc(Cl)cc1)/C(=C/c1ccc([N+](=O)[O-])cc1)c1nc2ccccc2s1 | -4.86 (active)
12 | CCCN1C(=O)S/C(=C\c2ccc(N3CCOCC3)o2)C1=O | 9.56
13 | COc1ccc(OCC(=O)Nc2ccccc2C(=O)N2CCOCC2)cc1 | 1.77
14 | Cc1csc(SCC(=O)Nc2cccc3nsnc23)n1 | -3.34 (active)
15 | COC(=O)c1cc(NC(=O)c2cccc(Cl)c2)c(=O)oc1/C=C/Nc1cc(C)cc(C)c1 | 14.9
16 | N#Cc1c(NC(=S)NC(=O)c2ccccc2)sc2c1CCN(CCc1ccccc1)C2 | 5.28
17 | Cc1ccccc1NC(=O)c1cc(C(=O)c2cc(Cl)ccc2O)cn(-c2ccccc2C)c1=O | -3.14 (active)
18 | N#CC(C#N)=C1C=C2C=C(N3CCCCC3)CCC2CC1 (stereo unspecified) | 18.2
19 | Oc1ccc(/C=N/Nc2ccnc3cc(Cl)ccc23)c(O)c1 | 5.11
20 | O=C(O)C1CC=CCC1C(=O)Nc1ccc(N2CCN(Cc3ccccc3)CC2)cc1 (stereo unspecified) | -4.25 (active)
21 | COc1cccc(NC2C=CS(=O)(=O)C2)c1 (stereo unspecified) | 1.43
22 | Nc1c(C(=O)c2ccc(Cl)cc2)sc2nsc(SCCN3CCOCC3)c12 | 4.91
23 | COc1ccc(Cl)cc1NC(=O)CN1CCC(n2nnc3cc(C)ccc32)CC1 | -4.05 (active)

Row | Structure (SMILES) | z-score
24 | COC(=O)CSc1nc2ccccn2c(=O)c1C=O | 4.58
25 | Cc1ccc(C(=O)Nc2ccccc2C(=O)NCc2ccco2)cc1S(=O)(=O)N1CCCCC1 | -3.27 (active)
26 | O=C(Nc1cccnc1)c1ccc(S(=O)(=O)c2ccc(Cl)cc2)cc1 | 1.01
27 | N#Cc1ccsc1NC(=O)COC(=O)c1ccc2ccccc2c1 | -6.27 (active)
28 | CCCCn1c(CN2CCN(c3cccc(Cl)c3)CC2)nc2c1c(=O)n(C)c(=O)n2C | -5.64 (active)
29 | Cc1ccccc1CN(c1ccc(C(=O)NCC2CCCO2)cc1)S(C)(=O)=O (stereo unspecified) | -4.88 (active)
30 | Nc1ccc(-c2nc3nc(N)nc(N)c3nc2-c2ccc(N)cc2)cc1 | 4.9
31 | O=C(Nc1ccc(-c2csc(Nc3cccc(C(F)(F)F)c3)n2)cc1)c1cccc(C(F)(F)F)c1 | -4.02 (active)
32 | CC(=O)c1c(C)[nH]c(C(=O)OCC(=O)Nc2ccc(Cl)cc2[N+](=O)[O-])c1C | -3.98 (active)
33 | CC(NC(=O)/C(C#N)=C1\N=C(NC(=O)c2ccco2)c2ccccc21)c1ccccc1 (stereo unspecified) | 3.68
34 | COc1ccc2c(c1)C(=O)OC2CC(=O)O (stereo unspecified) | 0.37
35 | Cc1ccc([N+](=O)[O-])cc1NC(=O)c1cccs1 | 3.18
36 | Cc1ccc(S(=O)(=O)c2nc(-c3cccs3)oc2NCCCN(C)C)cc1 | -5.47 (active)
37 | CCC(C)(C)C1CCc2c(sc(NC(=O)c3cccs3)c2C(N)=O)C1 (stereo unspecified) | -3.17 (active)
38 | O=C(NCCc1ccc(Cl)cc1)c1cccs1 | 1.56
39 | O=C(O)CCCN=Cc1c(O)c2ccccc2oc1=O | 2.46
40 | CCOC(=O)CC1C(=O)NCCN1c1nc2ccc(C)cn2c(=O)c1/C=C1\SC(=S)N(C(C)CC)C1=O (stereo unspecified) | 15.3
41 | CCN1CCc2c(sc(NC(=S)NC(=O)c3ccc(Cl)cc3)c2C(N)=O)C1 | 3.92
42 | Cn1nc(CC(=O)Nc2cccc3ncccc23)c2ccccc2c1=O | -4.57 (active)
43 | COc1cccc(/C=N/NC(=O)c2c(C)nc3ccc(Br)cn23)c1O | -4.47 (active)
44 | COC(=O)c1c[nH]n2c(=O)c(Cc3ccc(F)cc3Cl)c(C)nc12 | 3.42
45 | Cc1ccc(-c2cn3nc(-c4ccccc4)c(-c4ccccc4)nc3n2)cc1 | 8.16
46 | OC1(c2cccc(C(F)(F)F)c2)CCN(c2ncnc3c2[nH]c2ccc(F)cc23)CC1 | -4.94 (active)

Row | Structure (SMILES) | z-score
47 | COc1cc(S(=O)(=O)N2CCOCC2)ccc1NC(=O)COC(=O)C12CC3CC(CC(C3)C1)C2 | 3.88
48 | CCOC(=O)c1c(C)nn(Cc2cccc(Cl)c2)c1N | -5.31 (active)
49 | COc1ccc(Cl)cc1NC(=O)c1c(-c2ccccc2)noc1C | 18
50 | COc1cc2c(cc1OC)C1=CC(=O)C(=O)N1C(C)(C)C2 | 6.34
51 | S=C(Nc1ccc(Oc2ccc(NC(=S)NC3CCCCC3)cc2)cc1)NC1CCCCC1 | -5.62 (active)
52 | O=C(CSc1nc(Cc2ccccc2)nc2ccccc12)Nc1nc2c(s1)CCCC2 | -3.54 (active)
53 | COC(=O)c1sc2ccccc2c1-n1cccc1C(=O)C(=O)Nc1ccc(F)cc1 | 5.4
54 | COc1ccc(CCNc2ncnc3[nH]ncc23)cc1OC | -7.54 (active)
55 | Cc1cc(OCC(=O)NCc2cccnc2)ccc1[N+](=O)[O-] | -4.17 (active)
56 | CCN(CC)C(=O)c1sc2nc(-c3cccs3)cc(-c3cccs3)c2c1N | 4.15
57 | CC(=O)Nc1ccc(N2C(=O)C3C4CC(=O)C(c5ccccc54)C3C2=O)cc1 (stereo unspecified) | -5.05 (active)
58 | CCOC(=O)c1sc(-c2ccccc2)cc1NC(=O)CSc1nnnn1C | -3.34 (active)
59 | O=C(COc1ccc2ccccc2c1Br)Nc1ncn[nH]1 | 1.51
60 | CCN(CC)c1ccc(/C=C(\C#N)c2nc(-c3cccs3)c(NC(C)=O)s2)cc1 | 16.9
61 | CCOCCCNC(=O)c1ccc(N2CCCC2)c(NS(=O)(=O)c2ccc(C)cc2)c1 | 3.4
62 | CCCCN(CC)S(=O)(=O)c1ccc(C(=O)N(CCCN(C)C)c2nc3cc(C)cc(C)c3s2)cc1 | -3.82 (active)
63 | Cc1cc(C)cc(N(CC(=O)Nc2cccc(C)n2)S(=O)(=O)c2c(C)noc2C)c1 | 2.42
64 | Cc1cccc(N=CC=C2OC(C)(C)C(C)(C)O2)c1 | -4.14 (active)
65 | CCN(CC)S(=O)(=O)c1ccc2oc(C(=O)NCc3ccc(F)cc3)c(C)c2c1 | -4.31 (active)
66 | CCC(C)(C)n1nnnc1C(c1cccc(C#N)c1)N1CCN(c2cccc(C)c2C)CC1 (stereo unspecified) | -3.1 (active)
67 | CCCCCCc1cc2cc(-c3nnc(-c4ccccc4OC)o3)c(=O)oc2cc1O | 8.91
68 | O=C(c1ccc2c(c1)OCO2)N1CCN(c2ccccn2)CC1 | -5.54 (active)
69 | Cc1ccc(CNc2ccc3c(c2)OCO3)c(C)c1 | 3.69

Row | Structure (SMILES) | z-score
70 | COC(=O)c1c(NC(=O)c2ccc(C)c(S(=O)(=O)Nc3ccccc3C)c2)sc2c1CCCC2 | -3.01 (active)
71 | O=C(NCCCCc1ccccc1)c1ccc(Br)o1 | 1.07
72 | O=C(/C=C/c1ccco1)Oc1cc(Br)cc(/C=N/NC(=O)c2ccccc2O)c1 | -4.99 (active)
73 | CCc1cc2c(=O)n(Cc3ccco3)c(SCC(=O)N3CCCc4ccccc43)nc2s1 | -3.14 (active)
74 | CCn1c(C2CC(=O)N(Cc3ccccc3)C2)nc2ccccc21 (stereo unspecified) | -5.96 (active)
75 | O=C(N/N=C/c1cc(Br)ccc1O)Nc1ccccc1 | -4.87 (active)
76 | NS(=O)(=O)c1ccc(NC=C2C(=O)OC3(CCCCC3)OC2=O)cc1 | 3.78
77 | CCc1ccc(C(O)(c2ccccc2OC)C(CN2CCOCC2)c2ccccc2)cc1 (stereo unspecified) | -3.08 (active)
78 | COc1ccc(NC(=O)CSc2nnnn2C)c([N+](=O)[O-])c1 | 0.83
79 | COc1ccccc1NC(=O)c1ccc(-c2ccccc2[N+](=O)[O-])o1 | 1.05
80 | O=C(CSc1nc2ccc(Cl)cc2o1)NCc1ccc2c(c1)OCO2 | 3.95
81 | CCCCNC(=O)C1CC(=O)N(C2CCCCC2)C1 (stereo unspecified) | 3.02
82 | CCOC(=O)c1sc(=S)n(-c2ccccc2)c1N(C(C)=O)C(C)=O | 1.57
83 | COc1c2c(nc3ccccc13)OC(C(C)(O)COC(C)=O)C2 (stereo unspecified) | 3.26
84 | CCN1CCC2(CC1)N=C(c1ccc(F)cc1)C(=S)N2 | 4.47
85 | O=C(O)c1ccccc1NN=C1CCCCC1 | -4.39 (active)
86 | CCc1ccc2[nH]c(=O)c(CN(Cc3nnnn3C3CCCC3)C3CCCCC3)cc2c1 | -3.09 (active)
87 | CCOC(=O)CCNC(=O)CNC(=O)OCc1ccccc1 | -4.19 (active)
88 | COc1ccc(Nc2c(-c3ccco3)nc3ccc(C)cn23)cc1 | 5.18
89 | CC(C)(C)NC(=O)/C=C/c1ccc(C(F)(F)F)cc1 | -3.15 (active)
90 | CCCN1CCc2c(sc(NC(=S)NC(=O)c3ccccc3)c2C#N)C1 | 5.2
91 | COC(=O)c1cnn2c(C(F)(F)F)cc(-c3ccc(F)cc3)nc12 | 4.23
